Source: PubChem
Cycloheximide cs: Cycloheximide Counterscreen for Small Molecule Inhibitors of Shiga Toxin; 300,000 tested, 12% active; max response, %; AID 2314, 2010; cell reporter, cycloheximide protein synthesis inhibition counterscreen; in the data active = max response mostly above about 13%, no sharp cut-off; inactive = mostly below about 14%; note: read at 38.3 µM for the half of the compounds with a filed dose; 0% is about no effect
NS1 function inh: qHTS Assay for Inhibitors of Influenza NS1 Protein Function; Potency, µM (series often up to 46.1 µM), for inactives: top-dose activity, positive = more growth; 270,000 tested, 0.4% active; calls by dose curve; note: potency is the fitted concentration of half-maximal effect; actives are rising curves; nearly all actives have a fitted effect of over 50% in size
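A cell-based growth assay was used: compounds that relieve NS1-induced slow growth of budding yeast raise OD600. Assay medium was yeast nitrogen base with ammonium sulphate and -URA supplement, pH 6.0, with 2% galactose.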
Shiga inhibitor: A qHTS for Small Molecule Inhibitors of Shiga Toxin | Vero cells, Shiga toxin protein synthesis inhibition reporter | AID 2315, 2010 | inhibition, % at 38.7 µM | 290,000 tested, 9.2% active; in the data active = inhibition mostly above about 28%, no sharp cut-off; inactive = mostly below about 43%; note: 0% is about no effect
Pf growth 48h: Primary qHTS for delayed death inhibitors of the malarial parasite plastid, 48 hour incubation. AID 504832, 2011. Potency, µM (titrated, usually from 28.7 µM), inactives show at the highest dose activity change, negative = inhibition, most hits filed as inhibitors. P. falciparum luciferase growth in erythrocytes, 48 h. 310,000 tested, 5.9% active; note: potency is the fitted concentration of half-maximal effect; % is set by controls: 0 for no effect and ±100 for the full control effect
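Luciferase-expressing parasites in RBCs, 2% Hct / 0.1% parasitemia final; RPMI 1640 + 0.5% Albumax; 37 C, 5% CO2, one generation; luminescence read-out, lower signal = inhibition.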
SARS PLpro yeast: qHTS of Yeast-based Assay for SARS-CoV PLP; AID 485353, 2010; 330,000 tested, 0.19% active; S. cerevisiae expressing SARS-CoV PLpro, growth rescue; Potency, µM (highest dose often 32.9 µM), without a hit: at the top dose activity, positive = growth rescue, usual class: activators; calls by dose curve; note: potency is the fitted concentration of half-maximal effect; 0% is about no effect; nearly all actives have a fitted effect of over 55% in size
Pf growth 96h: Primary qHTS for delayed death inhibitors of the malarial parasite plastid, 96 hour incubation; P. falciparum luciferase reporter growth, 96 h; 320,000 tested, 6.9% active; Potency, µM (titrated, usually from 28.7 µM), inactives show at the top dose activity change, negative = inhibition, usual class: inhibitors; note: potency is the fitted concentration of half-maximal effect; % is set by controls: 0 for no effect and ±100 for the full control effect
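Compounds incubated with erythrocytes infected by luciferase-expressing P. falciparum (2% hematocrit, 0.05% parasitemia final) for 96 hours, 37 C in 5% CO2. Growth inhibition scored as decreased luciferase luminescence.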
The depositor's hits bear a star; i = inactive; ? = inconclusive; . = no result given; [ ] = another dose, or the depositor's remark. The list is not random: actives were taken first. Their share in the collection is about 21%. Unless noted, calls come from the whole dose curve; as a rule, active = well fitted inhibition curve with a large enough effect; inconclusive = small, poorly fitted or top-dose-only effect, or another doubt; inactive = no such curve, though single readings can be large or run the other way.

SMILES	Cycloheximide cs	NS1 function inh	Shiga inhibitor	Pf growth 48h	SARS PLpro yeast	Pf growth 96h
Cc1cc(Cl)ccc1OCCCC(=O)NCC1CCCO1 (stereo not given)	-2.2	-10.5%	-12.6	-6.3%	1.6%	11.6%
O=C(Nc1ccc(S(=O)(=O)N2CCOCC2)cc1)c1ccccc1	-2.0	-3.3%	-8.7	-16.6%	0.8%	-13.8%
O=C(N/N=C/C1CC=CCC1)c1ccccc1O (stereo not given)	28.9*	-3.1%	39.4*	-11.9%	-3.7%	0.9%
CN(C)CCNC(=O)C(=O)Nc1ccc2c(c1)N(S(=O)(=O)c1cccs1)CCC2	.	.	.	?	0.0%	13.1µM*
CCN(CC(=O)Nc1c(F)cccc1F)C(=O)c1ccc(=O)n(Cc2ccccc2)n1	-2.5	5.4%	-1.9	61.6%	-5.6%	-2.3%
C/C(=N\S(=O)(=O)c1ccc(C)cc1)NC(=S)Nc1ccc(C)cc1	40.5*	0.2%	118.1*	i	-0.5%	90.6%
CC(C)(C)c1ccc(NC(=O)C2CCCN(c3cnccn3)C2)cc1 (stereo not given)	15.9*	-10.1%	34.4	?	-30.7%	-19.5%
Clc1ccc(CN2CC[C@H]3C=CCc4cccc(c43)C2)cc1	.	.	.	3.7µM*	-5.8%	1.85µM*
Cc1ccc2nsnc2c1S(=O)(=O)Nc1cccc2cccnc12	8.9	.	-8.3	.	.	.
N#Cc1ccccc1CN1C(=O)NC(Cc2c[nH]c3ccccc23)C1=O (stereo not given)	0.9	-3.5%	-3.1	?	-0.4%	-15.4%
O=C(NC(Cc1c[nH]c2ccccc12)C(=O)O)/C(=C\c1ccccc1)NC(=O)c1ccccc1 (stereo not given)	-3.1	2.4%	12.9	9.9%	0.9%	10.4µM*
CCOc1ccc(-c2ccc(SCC(=O)NC3CCCCC3)nn2)cc1	16.7*	-1.3%	39.3	92.9%	-4.7%	107.5%
CC[C@H](C)[C@H](NC(=O)CNC(=O)[C@H](C)NC(=O)[C@H](C)N)C(=O)NCC(=O)N[C@H](C(=O)N[C@@H](CC(C)C)C(=O)N[C@H](C(=O)N[C@H](C(=O)O)C(C)C)[C@@H](C)O)[C@@H](C)CC	-6.3	.	-6.1	.	.	.
Cc1cc(N2CCCC(C(=O)Nc3ccc4c(c3)CCC4)C2)n2ncnc2n1 (stereo not given)	-2.6	1.6%	-3.2	-19.4%	2.6%	15.6%
Cc1ccc(CN(Cc2cccnc2)C(=O)CN2C(=O)COc3ccccc32)o1	7.9	-67.8%	-12.1	5.0%	-2.2%	50.1%
CNc1ccccc(-c2ccc3cc4c(cc3n2)OCO4)c1=O	65.6*	3.3%	58.8*	253.3%	-42.7%	442.2%
Cc1cc(N2CCCC(C(=O)Nc3cccc(Cl)c3)C2)n2ncnc2n1 (stereo not given)	-1.1	-0.5%	-8.6	-2.0%	0.1%	14.7µM*
O=C(Nc1ccc(Br)cc1)c1cc2ccccn2n1	44.2*	-29.8%	63.6*	180.7%	-6.5%	340.2%
CSc1ncccc1C(=O)OCC(=O)N1CC(=O)Nc2ccccc21	.	.	.	-8.8%	-3.8%	10.0%
COc1ccc(C2=NN(CC(=O)Nc3cc(C)ccc3C)C(=O)CC2)cc1	-3.1	-3.7%	-1.8	-10.3%	0.9%	?
COC(=O)c1cc2c(N)c(C(=O)c3ccccc3)sc2nc1C(OC)OC	24.1*	1.6%	36.8	?	0.6%	?
COc1ccc(COC(=O)c2cccc(S(=O)(=O)N3CCCC3)c2)cc1F	-1.7	-37.0%	-5.8	?	-1.0%	11.7µM*
CCN(CCN(C)C)C(=O)C1CCN(S(=O)(=O)c2c(C)noc2/C=C/c2ccccc2F)CC1	-14.9	-3.1%	-17.9	9.28µM*	-4.1%	-14.3%
Nc1ccccc1Oc1ncc(C(F)(F)F)cc1Cl	1.1	-9.5%	-15.9	5.22µM*	4.6%	52.7%
Cc1ccnc(N2CCCC(C(=O)NCc3cccs3)C2)n1 (stereo not given)	-1.2	6.7%[9.22 µM]	-5.6	-8.9%	6.4%	9.28µM*
SMILES	Cycloheximide cs	NS1 function inh	Shiga inhibitor	Pf growth 48h	SARS PLpro yeast	Pf growth 96h
COc1ccc(-c2nonc2NC(=O)c2oc3ccccc3c2C)cc1OC	1.2	-14.4%	-6.0	?	-1.3%	10.4µM*
CC(C)CC(OC(=O)c1ccc(Cl)nc1)C(=O)NC1CCCC1 (stereo not given)	-1.0	-4.5%	15.5	11.2%	-17.2%	35.1%
O=C1c2ccccc2COc2ccc(O)cc21	9.7	-81.6%	64.0	20.2%	-15.5%	115.9%
CCN(CC(=O)Nc1ccc2c(c1)OCCO2)Cc1cc(=O)oc2c(C)c(C)ccc12	9.1*	-74.1%	-3.7	?	6.0%	1.2%
CC(C)CN(C(=O)c1nn(C)c(=O)c2ccccc12)c1nc2ccccc2s1	3.0	4.1%	28.7	10.4µM*	-0.6%	.
CC(NC(=O)Nc1ccc(Cl)cc1)c1ccc2c(c1)OCO2 (stereo not given)	4.9	6.2%	-4.0	-20.8%	5.6%	179.7%
Cc1ccc(-c2cc3nc4c(c(=O)n3[nH]2)CCCC4)cc1	.	-0.7%	.	.	.	.
Cc1ccccc1OC(=O)c1cccnc1	-3.8	4.1%	-12.7	7.5%	2.0%	?
COc1ccc(C(=O)N2CCN(c3ncccn3)CC2)cc1[N+](=O)[O-]	1.2	5.3%	-10.9	4.6%	1.1%	?
C=CCN=C1NN=C(c2cc(C)n(CC=C)c2C)CS1	27.6*	4.4%	9.9	-73.6%	1.0%	-98.3%
CC(C)(C)c1cc(C(=O)Nc2ccccc2)ccn1	25.0*	-0.3%	20.5	32.7%	13.7%	0.0%
C=CCNC(=O)CSc1nnc(C(CC)N(C)C)n1C1CCCCC1 (stereo not given)	7.4	1.9%	-4.0	-7.0%	-1.5%	-6.2%
CC(C)(C)NS(=O)(=O)c1ccc(CCC(=O)N2CCCC2)cc1	7.6	-0.8%	-6.5	?	1.0%	30.3%
CC1CCc2c(sc3nc(C(C)(C)C)nc(N4CCN(C(=O)CCl)CC4)c23)C1 (stereo not given)	19.8*	-88.6%	46.2*	-56.2%	-7.6%	6.57µM*
COc1ccc(C2C(C#N)=C(N)N(c3cccnc3)C3=C2C(=O)CCC3)cc1Cn1cc([N+](=O)[O-])cn1 (stereo not given)	-1.2	12.8%	-17.4	?	2.2%	?
COc1ccc(CNC(=O)C2CCCN(S(=O)(=O)c3ccc(F)cc3)C2)cc1 (stereo not given)	-3.5	-1.1%	-1.8	0.0%	-3.1%	14.9%
